Screening data from PubChem BioAssay.
HDAC3 inh: inhibitors of human histone deacetylase 3 | O15379 | recombinant HDAC3, fluorogenic peptide/trypsin coupled, fluorescence | inhibition, % at 8.3 µM | 320,000 compounds, 0.15% hits | AID 2718; in the data active = inhibition above about 26%, passing the limit was not always enough; inconclusive = no clear call, values can overlap the other calls
ALR inh: blocks human ALR sulfhydryl oxidase activity. P55789. purified ALR, DTT oxidation, H2O2 HRP-luminol luminescence. inhibition, % (test concentration not listed). 290,000 compounds, 3.8% hits. AID 485317;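 active = mean replicate inhibition above about 79%, with every replicate also reaching it, limit read from the data; inconclusive = only one of the two criteria met; inactive = mean below limit and not every replicate reaching it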
GC-A act: GC-A (human) enzyme activation; 370,000 compounds, 0.14% hits; HEK293 GC-A cells, cGMP TR-FRET, EC30 ANP; 0% at EC30 ANP, 100% saturating ANP; AID 1671463; P16066; activation, % at 10 µM; in the data active = activation above about 40%
GC-B act: GC-B (human) receptor activation. HEK293-GC-B cells, CNP EC30, cGMP TR-FRET; 0% at EC30 CNP, 100% saturating CNP. activation, % at 10 µM. 370,000 compounds, 0.11% hits. AID 1920062;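 active = activation at 10 µM reaching about 35% in either raw or pattern-adjusted values, limit read from the data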
Hits are given with their value; i = inactive; ? = inconclusive; nt = no result given. The full list was thinned out, with hits kept by preference.

SMILES	HDAC3 inh	ALR inh	GC-A act	GC-B act
Nc1ccc(C(=O)Nc2nc3ccccc3s2)cc1	i	94	i	i
CCNC(=O)C1(C)CCN(C(=O)c2c(F)ccc(C)c2F)C1 (centres undefined)	nt	nt	i	i
CCCc1nnc(NC(=O)CCC(=O)N2CCN(Cc3cc(Cl)ccc3OC)CC2)s1	i	i	i	i
CSc1ncc(Cl)c(C(=O)C(C#N)c2nc3c(C)cc(C)cc3c(=O)[nH]2)n1 (centres undefined)	i	86.4	i	i
COc1ccc(/C=N/NC(=O)C(N)=O)c(OC)c1OC	i	i	i	i
Cc1cccc(N2CSC3=C(C#N)C(c4ccc(C)o4)CC(=O)N3C2)c1 (centres undefined)	i	99	nt	nt
OC(COCc1ccccc1)Cn1cnc2ccccc21 (centres undefined)	i	i	i	i
COc1ccc(N2CCN(C(=O)c3ccc4c(c3)OCO4)CC2)cc1	i	84	i	i
CCn1c(SCC(=O)Nc2ccc(N(C)C)cc2)nnc1-c1cccc(C)c1	i	99	i	i
Cc1ccc(C(=O)c2cc3c(cc2N)OCCO3)cc1	i	nt	i	i
CC(Sc1nc2ccccc2s1)C(=O)N1CCOCC1 (centres undefined)	i	99.0	i	i
CCOC(=O)CC1CCCCN1Cc1nc(-c2ccc(F)c(OC)c2)oc1C (centres undefined)	i	i	i	i
CC1CCN(CCCNC(=O)c2ccc(CSCc3cccc(Cl)c3)o2)CC1	i	99	i	i
O=S(=O)(NCc1ccccc1)c1cccc2nonc12	i	98.9	i	i
Cc1nnc(Nc2ccc3c(c2)OCO3)c2ccccc12	i	88	i	i
CC1CCN(C(=O)c2ccc(S(=O)(=O)Cc3cccc(F)c3)c([N+](=O)[O-])c2)CC1	i	i	i	i
Clc1ccc(-c2cc(-c3nnc4sc(Cc5cccs5)nn34)[nH]n2)cc1	nt	nt	i	i
CC(=O)N1CCCC(C)(C(=O)Nc2cccc(OC(C)C)c2)C1 (centres undefined)	nt	nt	i	i
O=C(/C=C/c1ccc([N+](=O)[O-])cc1)Nc1cccc(C(=O)Nc2ccccc2C(=O)O)c1	i	91	i	i
Cc1ccc(S(=O)(=O)NCCC(=O)NCC(c2ccco2)N2CCCCC2)cc1C (centres undefined)	i	i	i	i
N#CC1(NC(=O)CSc2nc3ccccc3s2)CCCCC1	i	98.4	i	i
O=C(c1ccc(S(=O)(=O)N2CCOCC2)cc1)N1CCN=C1SCc1cccnc1	i	99	i	i
Cc1[nH]nc2c1C(c1ccc(F)cc1)N(Cc1ccccc1)C2=O (centres undefined)	nt	nt	i	i
COCCn1c(SCC(=O)Nc2ccccc2F)nc2c([nH]c3ccccc32)c1=O	i	i	55	i
CCCCc1cc(=O)oc2cc(C)cc(OCC(=O)NCc3ccncc3)c12	i	i	i	i
SMILES	HDAC3 inh	ALR inh	GC-A act	GC-B act
CCc1nn(C)c(-c2n[nH]c(=S)n2N)c1Cl	i	91	i	i
COc1cccc(C(=O)NCC(=O)OCC(=O)C(C)(C)C)c1	i	i	i	i
COC(=O)C1=NNC2(c3ccc(Cl)cc3)C(=O)N(c3ccccc3)C(=O)C12 (centres undefined)	34.1	nt	i	i
CNc1nc(NC)c2cn[nH]c2n1	nt	nt	i	i
CN(C)CCCNS(=O)(=O)c1ccc(N2CCC(c3ccc(Cl)cc3)=N2)cc1	i	91	i	i
O=C1OCCN1C(=O)[C@H]1[C@H](c2ccc([N+](=O)[O-])cc2)C(c2ccc(F)cc2)=NN1c1ccc(Br)cc1	nt	nt	i	i
Cc1oc(-c2cccc(Cl)c2)nc1CS(=O)(=O)CC(=O)NCCCN1CCOCC1	i	i	i	i
CCOC(=O)CSC1=NC(=O)/C(=C\c2ccc(OC(C)=O)cc2)S1	i	100	i	i
O=C(CCN1CCN(c2ccccc2)CC1)c1ccc(Cl)cc1	i	nt	44	i
Cc1ccc(CNc2ccc(N3CCOCC3)cc2)s1	i	nt	i	i
N#C/C(=C\c1ccc(N2CCCCC2)o1)C(N)=O	i	90	i	i
CCNC(=O)CCSc1nc2cc(Cl)ccc2o1	i	90.3	i	i
COc1cc(C(C)=NNC(=O)c2ccncc2)ccc1O	nt	nt	i	i
Cc1ccc(NC(=S)NNC(=O)Nc2ccccc2)cc1	i	97	i	i
O=C(O)CCn1cc(C2CC(c3ccccc3)=NN2c2ccccc2)c(-c2ccccc2)n1 (centres undefined)	i	99	i	i
C[C@H](CO)N1C[C@H](C)[C@@H](CN(C)S(=O)(=O)c2ccc(F)cc2)Oc2cc(Br)ccc2S1(=O)=O	nt	nt	i	i
CC1(C)CC(=O)C(C(C2=C(O)CC(C)(C)CC2=O)c2ccc([N+](=O)[O-])cc2)C(=O)C1 (centres undefined)	i	i	i	i
COC(=O)CCCn1cc(CN2CC(N(C)C)CS2(=O)=O)nn1 (centres undefined)	nt	nt	i	i
O=C(CSc1nc(O)c(Cc2ccccc2)c(=O)[nH]1)Nc1ccccc1	i	98.7	i	i
CC(C)[C@H](NC(=O)N1CC(=O)Nc2ccccc21)C(=O)Nc1nccs1	i	91	i	i
COc1cc(O)sc1C=Nc1ccc(Cl)cc1	i	95	i	i
CN(C)S(=O)(=O)c1ccc2nc(NC(=O)c3cccs3)sc2c1	i	86	i	i
CC(C)c1ccc(NC2CCCN(C(=O)CCN3Cc4ccccc4C3=O)C2)cc1 (centres undefined)	i	98.5	i	i
c1ccc(-c2nc(CSc3n[nH]c(-c4cccs4)n3)cs2)cc1	i	98	i	i
COCCN(Cc1ccccc1)C(=O)c1cccc(S(=O)(=O)N2CCN(Cc3ccccc3)CC2)c1	nt	nt	i	i
SMILES	HDAC3 inh	ALR inh	GC-A act	GC-B act
CCOC(=O)C1CCN(S(=O)(=O)c2cccc(-c3cn4cc(C)ccc4n3)c2)CC1	i	i	i	i
Cc1cc(-n2cnc(-c3cn[nH]c3C)n2)no1	i	i	i	i
O=C(CSc1nc(=O)n(CCCN2CCOCC2)c2c1CCC2)Nc1ccc(F)cc1	i	97.7	i	i
COc1ccc(OCC(=O)N2CCCC(Nc3ccc(C)c(C)c3)C2)cc1 (centres undefined)	nt	nt	i	i
CCO[C@H]1OC(C(=O)NCc2nc3ccccc3[nH]2)=C[C@@H](c2ccc3c(c2)OCO3)[C@@H]1CCCO	?	i	i	i
Cc1cc(N2CCOCC2)c2c(N)c(C)cc(C)c2n1	i	99.2	i	i
O=C(Nc1nc2ccc(S(=O)(=O)N3CCCCC3)cc2s1)c1ccncc1	i	98	i	i
OCC1CCCN(C(=S)Nc2ccc(OC(F)F)cc2)C1 (centres undefined)	i	i	i	i
C=CCC1NS(=O)(=O)OC(CCc2ccccc2)C1O (centres undefined)	i	i	i	i
CCc1ccc(OCc2ccc(C(=O)O)o2)cc1	i	i	i	i
CC1(C)CC(NC(=O)c2ccccn2)CC(C)(C)N1O	i	i	i	i
CCOc1ccc(CC(=O)N2CCN=C2SCc2ccc([N+](=O)[O-])cc2)cc1	i	99.4	i	i
CC(C)(C)c1ccc(C(=O)N2[C@H](COCc3ccccc3)C=CS2(=O)=O)cc1	nt	nt	i	i
O=C1CSC(=Nc2ccc(O)cc2)N1c1ccc(O)cc1	i	98.7	i	i
COc1cc(C2C(C#N)=C(N)N(c3ccc(F)cc3)C3=C2S(=O)(=O)CC3)ccc1O (centres undefined)	i	88	i	i
